Screen size: about 310,000 compounds; about 2,200 (0.71%) showed an effect of 50% or more. The effect is printed as a negative number. This excerpt belongs to a sample that is enriched for strong results.
These molecules were tested against human ether-à-go-go-related gene (hERG) potassium channel (human, UniProt Q12809) (assay: primary screen, population patch clamp on CHO cells stably expressing hERG; higher = less effect of the substance).
Sequence of human ether-à-go-go-related gene (hERG) potassium channel (Q12809 whole entry, looked up): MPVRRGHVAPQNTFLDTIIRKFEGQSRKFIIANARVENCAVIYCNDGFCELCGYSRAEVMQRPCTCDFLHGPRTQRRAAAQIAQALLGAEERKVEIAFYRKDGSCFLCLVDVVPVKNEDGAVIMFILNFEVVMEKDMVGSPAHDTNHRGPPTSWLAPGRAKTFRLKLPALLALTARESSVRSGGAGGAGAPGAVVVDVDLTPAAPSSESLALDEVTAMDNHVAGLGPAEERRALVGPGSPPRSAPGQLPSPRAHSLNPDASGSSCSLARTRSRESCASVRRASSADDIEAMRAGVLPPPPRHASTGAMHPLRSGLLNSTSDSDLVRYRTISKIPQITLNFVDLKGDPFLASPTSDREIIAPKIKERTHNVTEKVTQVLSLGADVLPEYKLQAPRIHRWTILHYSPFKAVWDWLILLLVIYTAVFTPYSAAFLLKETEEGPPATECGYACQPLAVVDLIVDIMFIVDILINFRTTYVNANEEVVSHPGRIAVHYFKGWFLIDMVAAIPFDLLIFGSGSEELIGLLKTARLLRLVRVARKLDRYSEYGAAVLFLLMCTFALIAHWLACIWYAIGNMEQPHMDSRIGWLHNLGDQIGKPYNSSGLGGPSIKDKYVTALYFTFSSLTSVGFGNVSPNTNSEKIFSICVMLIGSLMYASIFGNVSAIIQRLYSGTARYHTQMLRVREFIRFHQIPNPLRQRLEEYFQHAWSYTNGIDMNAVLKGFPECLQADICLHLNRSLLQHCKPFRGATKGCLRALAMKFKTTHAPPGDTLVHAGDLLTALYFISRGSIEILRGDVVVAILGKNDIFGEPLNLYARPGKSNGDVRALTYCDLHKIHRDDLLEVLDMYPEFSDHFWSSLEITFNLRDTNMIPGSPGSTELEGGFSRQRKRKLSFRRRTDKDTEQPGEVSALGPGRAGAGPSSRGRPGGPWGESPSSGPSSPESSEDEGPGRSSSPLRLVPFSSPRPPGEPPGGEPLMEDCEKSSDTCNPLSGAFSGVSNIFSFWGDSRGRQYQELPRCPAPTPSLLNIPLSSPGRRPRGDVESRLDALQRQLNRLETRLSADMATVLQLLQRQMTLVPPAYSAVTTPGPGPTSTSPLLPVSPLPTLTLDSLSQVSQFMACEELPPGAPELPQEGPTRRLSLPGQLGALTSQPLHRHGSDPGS

| Structure (SMILES) | hERG current change (%, negative = inhibition) at 1uM [%] |
| --- | --- |
| CCNC1=C(Cl)C(=O)c2ccccc2C1=O | 14.3 |
| C/C=C/c1ccc(OCCNCc2ccccc2)c(OC)c1.O=C(O)C(=O)O | 4.38 |
| O=C(CN1C(=O)NC2(CCCCC2)C1=O)NCCC1=CCCCC1 | 14.5 |
| Cc1cccc(CN2CCC(C(=O)Nc3cccc(-c4cscn4)c3)CC2)n1 | -4.56 |
| CCC1CN(C(=O)N2CCC(C(=O)NCCc3ccccc3)CC2)c2ccccc2O1 (stereo not shown) | 8.85 |
| CCOC(=O)NCc1ccccc1 | -5.01 |
| COc1ccccc1N1CCN(S(=O)(=O)c2cc(Br)cnc2N)CC1 | 15.3 |
| N=c1c2c(-c3ccccc3)c(-c3ccccc3)n(Cc3ccco3)c2ncn1CCCn1ccnc1 | -63.6 |
| Fc1ccc(C[n+]2c(-c3ccccc3)cc(-c3ccccc3)cc2-c2ccccc2)cc1.[O-][Cl+3]([O-])([O-])[O-] | -27.1 |
| CCOc1ccccc1CN1CCN(C/C=C/c2ccc(OC)cc2)CC1CCO (stereo not shown) | -13.6 |
| COc1cccc(CN2CCCC(C(=O)c3ccccc3SC)C2)c1O (stereo not shown) | -76.9 |
| CN(C)CCCNCC(=O)Nc1ccc(Cl)cc1C(=O)c1ccccc1.O=C(O)C(=O)O | -21.2 |
| COc1ccccc1/C=C(/C(=O)OCC(=O)Nc1ccc(N(C)C)cc1)c1ccccc1 | 9.09 |
| CCOC(=O)C1(CCOc2ccccc2)CCN(Cc2cccc(O)c2)CC1 | -28.7 |
| Cc1nc2sccn2c(=O)c1S(=O)(=O)Nc1ccc(N2CCN(C)CC2)cc1 | 21.4 |
| O=S(=O)(c1cccc(Br)c1)N1CCN(c2ccnc3cc(Cl)ccc23)CC1 | 10.2 |
| CC(C)N(Cc1nc(-c2ccc(Cl)cc2)no1)C(=O)CN(C)S(=O)(=O)c1ccc(Cl)cc1 | -5.47 |
| OCCC1CN(Cc2cccn2-c2cccnc2)CCN1Cc1ccc(F)cc1 (stereo not shown) | -21.4 |
| Cc1ccc(CN2CCC(c3cc(-c4cccs4)n[nH]3)CC2)cc1 | -85.6 |
| CC(Nc1nc(N2CCCC2)nc2ccccc12)c1ccccc1 (stereo not shown) | -84.6 |
| CCOC(=O)CC1(NC(=O)c2cc(COc3cccc(OC)c3)on2)CCCCC1 | 10.3 |
| NC(=O)CN1CCN(Cc2ccc3c(c2)OCO3)CC1 | 22.5 |
| Cc1ccc(S(=O)(=O)N2CCOC2CNC(=O)C(=O)NCCCc2ccccc2)cc1 (stereo not shown) | 5.36 |

| Structure (SMILES) | hERG current change (%, negative = inhibition) at 1uM [%] |
| --- | --- |
| O=C(CCc1ccc(S(=O)(=O)NCCc2ccccc2)cc1)NCc1ccco1 | 6 |
| CCOC(=O)c1c(NC(=O)c2ccc(S(=O)(=O)N3CCOCC3)cc2)sc2c1CC(C)(C)NC2(C)C | 11.9 |
| Cc1ccc(Nc2nc(N)nc(CN3CCN(C)CC3)n2)cc1 | 4.62 |
| COc1ccc(C(=O)N2CCN(C3CCC(c4ccccc4)CC3)CC2)cc1OC (stereo not shown) | -60.4 |
| CCOC(=O)C1CCN(C(=O)CCc2c(C)nc3cc(-c4ccc(OC)cc4OC)nn3c2C)CC1 | -10.6 |
| CC(C)N(CC#CC(O)(c1ccccc1)c1ccccc1)C(C)C | -38.1 |
| O=C(c1ccc(S(=O)(=O)c2cccc(Cl)c2)c([N+](=O)[O-])c1)N1CCN(Cc2ccccc2)CC1 | 15.8 |
| CC(=O)NS(=O)(=O)c1ccc(NC(=O)C(Sc2ccccc2)c2ccccc2)cc1 (stereo not shown) | 7.09 |
| Cc1ccc(NC(=O)CCN2CCN(C/C=C/c3ccccc3)CC2)cc1.Cl | -86.3 |
| COc1ccc(Nc2nc(N)nc(CN3CCOCC3)n2)cc1 | 1.93 |
| COc1ccc(/C=C/C(=O)NCCOc2ccc(C)cc2)cc1 | 10.5 |
| O=C(NCCCc1ccccc1)C1CCC(=O)N(CCc2ccc(Cl)cc2)C1 (stereo not shown) | -62.2 |
| CN1CCN(c2ccc(S(=O)(=O)N3CCCCC3)cc2NC(=O)Cc2c(F)cccc2Cl)CC1 | -7.39 |
| CCCCN(CCCNC(=O)c1ccc(CS(=O)(=O)c2c(Cl)cccc2Cl)o1)Cc1ccccc1 | -30.5 |
| CCOC(=O)CSc1nnc(COc2cccc(C)c2)o1 | 10.6 |
| CCOC(=O)C1CCN(C(=O)c2sc3ncnc(N4CCC(C)CC4)c3c2C)CC1 | -57.3 |
| CCOc1ccc(C(=S)N2CCOCC2)cc1 | 5.79 |
| O=C(c1cccc(S(=O)(=O)N2CCOCC2)c1)N(Cc1ccco1)Cc1cccs1 | -6.4 |
| CCC(=O)N1CCN(c2nc(C)nc3sc(C)c(C)c23)CC1 | -54 |
| COc1ccc(OCC(O)Cn2c(=N)n(Cc3ccccc3)c3ccccc32)cc1.Cl (stereo not shown) | -76.6 |
| O=C1CC2(CCN(C(=O)c3cccc([N+](=O)[O-])c3)CC2)Oc2ccccc21 | -66.7 |
| COC(=O)c1c(C)[nH]c(C(=O)C(C)OC(=O)C2CC2)c1C (stereo not shown) | 10 |
| Cc1ccc(OCCOCCn2cnc3ccccc3c2=O)c([N+](=O)[O-])c1.O=C(O)C(=O)O | -6.31 |

| Structure (SMILES) | hERG current change (%, negative = inhibition) at 1uM [%] |
| --- | --- |
| CCN(C(=O)CSc1nc2cc(C(=O)OC)ccc2c(=O)n1Cc1ccco1)c1cccc(C)c1 | 7.87 |
| O=C1CC2(CCN(C(=O)c3cccc(F)c3)CC2)Oc2ccccc21 | -32.6 |
| CCOc1cc(C2c3c(n[nH]c3C)C(=O)N2c2ccc(Br)cc2)ccc1O (stereo not shown) | 10.8 |
| CCC(=O)/C=C1\Sc2ccccc2N1CC | 4.38 |
| C=C(C)CNC(=O)c1ccc(OC2CCN(S(=O)(=O)N(C)C)CC2)cc1 | 13.2 |
| CN(C)C(=O)c1cc(C(=O)c2ccc(F)cc2C(F)(F)F)c[nH]1 | 14.3 |
| COC(=O)C1=NN(N=O)C2(CC(=O)N(c3cc(C)cc(C)c3)C2=O)C1 (stereo not shown) | 9.48 |
| COc1ccc2[nH]cc(C(O)CN3CCN(c4ccccc4F)CC3)c2c1 (stereo not shown) | 8.35 |
| CCOC(=O)c1cnc(SC2CC(=O)N(c3cccc(OC)c3)C2=O)nc1N (stereo not shown) | 11.3 |
| CC(=O)Nc1ccc(Nc2c3c4c(cccc4n(C)c2=O)C(=O)c2ccccc2-3)cc1 | 10.6 |
| CCOc1ccc(CN2CCN(Cc3[nH]c4ccc(OC)cc4c3C)CC2CCO)cc1 (stereo not shown) | -76.9 |
| COCCCN(Cc1ccco1)C(=O)Cn1ncc2c([nH]c3ccccc32)c1=O | -5.46 |
| COc1cc(/C=N\NC(=O)C(C)(C)O)ccc1OC/C=C/c1ccccc1 | 13 |
| CC(Oc1ccccc1)C(=O)Nc1ccc(S(=O)(=O)N2CCCC2)cc1 (stereo not shown) | 16.8 |
| COc1ccc(-c2[nH]ncc2CN(C)CCCN2CCOCC2)cc1F | 12 |
| CC[n+]1ccccc1/C=C/Nc1ccccc1.[I-] | -5.67 |
| CCn1c(N2CCN(C(=O)/C=C/c3ccccc3)CC2)nc2ccccc21 | -77.4 |
| C#CCn1c(=NC(=O)c2ccc(Cl)s2)sc2cccc(OC)c21 | 14.9 |
| COc1ccc(CC(=O)Nc2ccc(OC(C)=O)cc2C(=O)O)cc1 | -3.47 |
| Cn1ccnc1SCC(=O)Nc1cc(C(F)(F)F)ccc1N1CCOCC1 | -0.591 |
| CC(C)CC(=O)Nc1ccc2oc(-c3cccnc3)nc2c1 | 15.3 |
| CCc1ccc(CN(C)C(=O)C2CCC(=O)N(CCc3ccc(OC)cc3)C2)nc1 (stereo not shown) | -57.9 |
| c1ccc(CN2CCC(Nc3nc(-c4cccs4)nc4ccccc34)CC2)cc1 | 10.5 |

| Structure (SMILES) | hERG current change (%, negative = inhibition) at 1uM [%] |
| --- | --- |
| CCOc1ccc(NC(=O)CN(C)C(=O)c2c(C)noc2C)cc1OCC | 9.87 |
| Cc1cc(C)nc(NC(=S)Nc2cccc(F)c2)c1 | 6.3 |
| COC(=O)c1ccc(Nc2cc(C)nc3ccc(C)cc23)cc1.Cl | -9.09 |
| CCn1c(=O)c(C(=O)CN2CCOCC2)c(N)n(Cc2ccccc2)c1=O | -0.674 |
| CN(CC1CCCN(CCc2ccc(Cl)cc2)C1)C(=O)C(=O)c1ccco1 (stereo not shown) | -72.5 |
| CC(C)C(=O)N1CCN(CCN=CC2=C(O)CC(c3ccco3)CC2=O)CC1 (stereo not shown) | 14 |
| COc1cc(C(C)=O)ccc1OCCN1CCC(Cc2ccccc2)CC1.O=C(O)C(=O)O | -93.3 |
| O=C(CNS(=O)(=O)c1cccc(C(F)(F)F)c1)Nc1ccccc1F | -2.49 |
| CCCCN(C(=O)Nc1ccc(Cl)cc1)C1CCN(C(C)=O)CC1 | -19.1 |
| COc1ccc2cc(C(=O)C3CCCN(Cc4cccc(C)n4)C3)ccc2c1 (stereo not shown) | 11.2 |
| CN(C)C1(CNC(=O)Nc2ccc(Cl)c(Cl)c2)CCCCC1 | 3.77 |
| Cc1ccc(C2=NN(CC(=O)NCCN(CC(C)C)CC(C)C)C(=O)CC2)cc1 | -3.88 |
| CCCCN(C)C(=O)C1CCN(Cc2cccc(OCc3ccccc3)c2)CC1.O=C(O)C(=O)O | -35.6 |
| CN1C(C(=O)NCc2ccc(OC(F)(F)F)cc2)CC2Cn3c(nc4ccccc43)C21 (stereo not shown) | -74.9 |
| CC(C)N(C)CCOC(=O)/C=C/c1ccccc1.Cl | 12 |
| O=c1cc(-c2ccccc2[N+](=O)[O-])oc2ccccc12 | 7.73 |
| CCC(C)Sc1nc2c(c(=O)[nH]c(=O)n2C)n1Cc1ccc(Cl)cc1 (stereo not shown) | 2.15 |
| Cc1ccccc1C(=O)Nc1ccnn1C1CCN(Cc2ccncc2)CC1 | -3.47 |
| COc1ccc(C2c3ccc(O)cc3Oc3ncn4nc(-c5ccccn5)nc4c32)cc1 (stereo not shown) | 18.3 |
| CCOC(=S)SCC(=O)Nc1nc(-c2ccccc2)cs1 | 29.9 |
| N=c1c(C(=O)NCc2ccccc2)cc2c(=O)n3ccccc3nc2n1Cc1ccco1 | -75.5 |
| CCOC(=O)C1CCN(S(=O)(=O)c2ccc3[nH]c(=O)oc3c2)CC1 | 3.58 |

Reference: paper PMC4336329 (PLoS ONE, 2015)
